Data: ChEMBL document CHEMBL1961873, “Compounds: GSK PKIS; Assays: Nanosyn kinase panel” (2012)

Experiments:
[1] = biological target: Tyrosine-protein kinase CSK (Homo sapiens) (UniProt P41240); details: at 1 µM;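 further: each value is an averaged inhibition reading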
[2] = biological target: T1, Discoidin domain-containing receptor 2 (Homo sapiens) (UniProt Q16832); details: at 0.1 µM
T1 sequence (whole entry): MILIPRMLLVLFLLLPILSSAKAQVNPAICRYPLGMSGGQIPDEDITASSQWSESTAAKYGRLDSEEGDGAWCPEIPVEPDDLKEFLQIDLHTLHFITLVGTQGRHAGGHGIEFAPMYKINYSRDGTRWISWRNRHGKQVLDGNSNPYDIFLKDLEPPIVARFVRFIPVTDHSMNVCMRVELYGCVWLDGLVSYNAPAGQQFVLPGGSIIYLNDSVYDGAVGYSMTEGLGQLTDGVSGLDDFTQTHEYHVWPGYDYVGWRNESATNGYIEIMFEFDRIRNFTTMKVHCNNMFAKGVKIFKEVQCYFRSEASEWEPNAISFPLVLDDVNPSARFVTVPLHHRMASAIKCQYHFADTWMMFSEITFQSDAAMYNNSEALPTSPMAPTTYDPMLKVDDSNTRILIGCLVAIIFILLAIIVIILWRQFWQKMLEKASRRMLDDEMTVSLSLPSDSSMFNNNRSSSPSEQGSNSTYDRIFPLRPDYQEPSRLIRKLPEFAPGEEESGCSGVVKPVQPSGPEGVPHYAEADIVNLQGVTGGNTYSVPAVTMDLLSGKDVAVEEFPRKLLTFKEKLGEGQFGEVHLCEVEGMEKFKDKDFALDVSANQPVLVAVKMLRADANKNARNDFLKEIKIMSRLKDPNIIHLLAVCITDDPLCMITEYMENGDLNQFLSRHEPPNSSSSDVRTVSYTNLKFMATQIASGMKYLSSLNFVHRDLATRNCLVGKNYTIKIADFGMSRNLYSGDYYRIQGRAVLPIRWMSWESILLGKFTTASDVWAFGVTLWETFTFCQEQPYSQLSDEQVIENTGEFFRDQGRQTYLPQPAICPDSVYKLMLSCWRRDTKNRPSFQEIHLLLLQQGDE

[3] = biological target: T1, Discoidin domain-containing receptor 2 (Homo sapiens); details: at 1 µM
[4] = biological target: Epidermal growth factor receptor (Homo sapiens) (UniProt P00533); details: at 0.1 µM
Chain of Epidermal growth factor receptor (Homo sapiens) (P00533 whole entry): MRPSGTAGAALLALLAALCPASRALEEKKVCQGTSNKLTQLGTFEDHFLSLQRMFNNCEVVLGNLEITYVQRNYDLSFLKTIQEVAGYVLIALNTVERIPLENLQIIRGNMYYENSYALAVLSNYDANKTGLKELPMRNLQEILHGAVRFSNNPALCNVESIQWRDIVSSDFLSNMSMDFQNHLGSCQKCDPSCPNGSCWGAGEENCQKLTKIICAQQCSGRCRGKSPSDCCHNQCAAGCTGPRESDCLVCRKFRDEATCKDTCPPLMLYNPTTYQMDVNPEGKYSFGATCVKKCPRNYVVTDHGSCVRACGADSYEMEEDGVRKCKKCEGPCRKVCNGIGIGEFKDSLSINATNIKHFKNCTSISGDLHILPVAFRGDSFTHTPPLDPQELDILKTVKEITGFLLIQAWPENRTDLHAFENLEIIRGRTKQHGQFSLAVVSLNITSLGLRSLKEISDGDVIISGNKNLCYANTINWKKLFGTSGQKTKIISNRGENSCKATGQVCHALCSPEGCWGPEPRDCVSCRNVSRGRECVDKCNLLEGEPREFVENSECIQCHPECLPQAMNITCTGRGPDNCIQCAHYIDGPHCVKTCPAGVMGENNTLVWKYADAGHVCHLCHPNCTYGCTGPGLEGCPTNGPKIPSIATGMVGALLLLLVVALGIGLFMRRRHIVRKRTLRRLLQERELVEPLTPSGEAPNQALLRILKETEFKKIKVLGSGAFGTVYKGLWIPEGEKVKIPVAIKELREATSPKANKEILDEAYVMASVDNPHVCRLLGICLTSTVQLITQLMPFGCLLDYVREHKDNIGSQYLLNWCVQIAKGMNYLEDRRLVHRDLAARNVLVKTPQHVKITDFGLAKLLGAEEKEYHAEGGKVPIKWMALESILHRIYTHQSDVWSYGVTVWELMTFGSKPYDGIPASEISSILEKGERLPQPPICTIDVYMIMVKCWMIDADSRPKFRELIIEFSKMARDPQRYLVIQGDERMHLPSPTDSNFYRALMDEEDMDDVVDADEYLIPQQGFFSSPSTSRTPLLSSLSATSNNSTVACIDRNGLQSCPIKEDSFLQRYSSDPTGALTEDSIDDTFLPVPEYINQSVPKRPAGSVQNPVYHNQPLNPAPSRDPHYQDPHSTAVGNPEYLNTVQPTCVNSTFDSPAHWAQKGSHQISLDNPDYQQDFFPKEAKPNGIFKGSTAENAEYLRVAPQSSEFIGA

[5] = biological target: Epidermal growth factor receptor (Homo sapiens) (UniProt P00533); details: at 1 µM
[6] = tested on: Epidermal growth factor receptor (Homo sapiens), P00533 [L858R]; details: at 0.1 µM
Chain of Epidermal growth factor receptor (Homo sapiens), P00533 [L858R] (P00533 whole entry L858R): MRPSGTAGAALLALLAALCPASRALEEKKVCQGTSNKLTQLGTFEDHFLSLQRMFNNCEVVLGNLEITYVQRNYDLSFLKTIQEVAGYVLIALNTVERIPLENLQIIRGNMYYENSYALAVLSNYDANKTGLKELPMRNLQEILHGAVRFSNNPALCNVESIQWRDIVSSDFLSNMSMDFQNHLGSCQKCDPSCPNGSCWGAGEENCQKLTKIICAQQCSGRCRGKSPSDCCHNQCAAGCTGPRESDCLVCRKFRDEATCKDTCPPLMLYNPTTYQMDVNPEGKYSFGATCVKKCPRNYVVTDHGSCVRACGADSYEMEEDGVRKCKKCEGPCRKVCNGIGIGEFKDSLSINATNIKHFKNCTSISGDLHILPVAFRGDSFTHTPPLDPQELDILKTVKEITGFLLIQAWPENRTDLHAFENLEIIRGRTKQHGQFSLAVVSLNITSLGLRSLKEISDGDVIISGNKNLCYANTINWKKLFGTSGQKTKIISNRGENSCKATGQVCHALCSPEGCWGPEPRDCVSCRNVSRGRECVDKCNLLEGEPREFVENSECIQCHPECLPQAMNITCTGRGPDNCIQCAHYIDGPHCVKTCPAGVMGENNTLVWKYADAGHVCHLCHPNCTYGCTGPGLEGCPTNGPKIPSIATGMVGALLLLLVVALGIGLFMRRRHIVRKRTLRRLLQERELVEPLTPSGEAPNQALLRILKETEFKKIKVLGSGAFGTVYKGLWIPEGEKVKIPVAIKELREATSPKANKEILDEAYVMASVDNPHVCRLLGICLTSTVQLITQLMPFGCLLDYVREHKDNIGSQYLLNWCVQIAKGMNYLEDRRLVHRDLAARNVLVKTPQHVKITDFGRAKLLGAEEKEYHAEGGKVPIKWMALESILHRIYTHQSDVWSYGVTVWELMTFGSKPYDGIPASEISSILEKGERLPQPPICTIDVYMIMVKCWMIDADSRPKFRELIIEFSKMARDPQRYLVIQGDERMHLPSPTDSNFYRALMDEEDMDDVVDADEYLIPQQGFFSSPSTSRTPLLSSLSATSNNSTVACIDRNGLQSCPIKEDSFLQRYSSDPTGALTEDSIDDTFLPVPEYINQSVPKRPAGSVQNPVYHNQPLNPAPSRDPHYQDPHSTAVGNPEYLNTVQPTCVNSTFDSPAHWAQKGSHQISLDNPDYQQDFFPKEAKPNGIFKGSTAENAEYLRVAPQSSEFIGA

[7] = tested on: Epidermal growth factor receptor (Homo sapiens), P00533 [L858R]; details: at 1 µM
[8] = tested on: Epidermal growth factor receptor (Homo sapiens), P00533 [L861Q]; details: at 0.1 µM
[9] = tested on: Epidermal growth factor receptor (Homo sapiens), P00533 [L861Q]; details: at 1 µM
[10] = tested on: Epidermal growth factor receptor (Homo sapiens), P00533 [T790M]; details: at 0.1 µM
Chain of Epidermal growth factor receptor (Homo sapiens), P00533 [T790M] (P00533 whole entry T790M): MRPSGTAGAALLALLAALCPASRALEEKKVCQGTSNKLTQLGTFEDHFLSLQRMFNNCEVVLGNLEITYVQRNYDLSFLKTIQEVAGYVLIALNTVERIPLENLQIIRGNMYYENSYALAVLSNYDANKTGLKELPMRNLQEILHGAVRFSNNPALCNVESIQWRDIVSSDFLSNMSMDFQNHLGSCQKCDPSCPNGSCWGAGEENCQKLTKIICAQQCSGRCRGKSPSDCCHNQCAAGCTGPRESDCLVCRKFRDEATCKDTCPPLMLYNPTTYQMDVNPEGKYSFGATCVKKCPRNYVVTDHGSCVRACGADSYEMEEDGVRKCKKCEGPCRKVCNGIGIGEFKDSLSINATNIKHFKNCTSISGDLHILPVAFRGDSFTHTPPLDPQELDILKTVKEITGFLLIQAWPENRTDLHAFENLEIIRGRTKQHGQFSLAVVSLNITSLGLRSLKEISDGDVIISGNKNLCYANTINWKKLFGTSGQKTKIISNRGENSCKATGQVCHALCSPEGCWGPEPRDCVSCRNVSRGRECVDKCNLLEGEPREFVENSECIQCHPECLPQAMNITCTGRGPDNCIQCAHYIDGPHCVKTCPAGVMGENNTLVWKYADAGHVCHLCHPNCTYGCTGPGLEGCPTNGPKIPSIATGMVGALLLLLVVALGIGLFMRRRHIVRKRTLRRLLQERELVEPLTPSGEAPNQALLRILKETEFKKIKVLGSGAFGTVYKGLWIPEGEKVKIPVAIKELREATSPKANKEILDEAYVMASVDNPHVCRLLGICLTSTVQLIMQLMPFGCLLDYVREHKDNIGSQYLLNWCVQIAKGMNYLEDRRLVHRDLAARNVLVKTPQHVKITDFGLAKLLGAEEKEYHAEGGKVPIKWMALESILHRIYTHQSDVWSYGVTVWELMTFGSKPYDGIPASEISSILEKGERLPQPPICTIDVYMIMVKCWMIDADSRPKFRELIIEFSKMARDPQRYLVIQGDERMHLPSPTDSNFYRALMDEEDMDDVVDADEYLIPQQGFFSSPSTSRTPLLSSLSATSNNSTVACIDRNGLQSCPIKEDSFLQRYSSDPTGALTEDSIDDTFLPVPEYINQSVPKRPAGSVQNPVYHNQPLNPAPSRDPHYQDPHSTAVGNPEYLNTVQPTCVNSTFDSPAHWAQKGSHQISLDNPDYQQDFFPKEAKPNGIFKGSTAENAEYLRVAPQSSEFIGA

[11] = tested on: Epidermal growth factor receptor (Homo sapiens), P00533 [T790M]; details: at 1 µM
[12] = tested on: Epidermal growth factor receptor (Homo sapiens), P00533 [L858R,T790M]; details: at 0.1 µM
[13] = tested on: Epidermal growth factor receptor (Homo sapiens), P00533 [L858R,T790M]; details: at 1 µM
[14] = biological target: Ephrin type-A receptor 2 (Homo sapiens) (UniProt P29317); details: at 0.1 µM
[15] = biological target: Ephrin type-A receptor 2 (Homo sapiens) (UniProt P29317); details: at 1 µM
[16] = biological target: T2, Ephrin type-A receptor 3 (Homo sapiens) (UniProt P29320); details: at 0.1 µM
T2 sequence (whole entry): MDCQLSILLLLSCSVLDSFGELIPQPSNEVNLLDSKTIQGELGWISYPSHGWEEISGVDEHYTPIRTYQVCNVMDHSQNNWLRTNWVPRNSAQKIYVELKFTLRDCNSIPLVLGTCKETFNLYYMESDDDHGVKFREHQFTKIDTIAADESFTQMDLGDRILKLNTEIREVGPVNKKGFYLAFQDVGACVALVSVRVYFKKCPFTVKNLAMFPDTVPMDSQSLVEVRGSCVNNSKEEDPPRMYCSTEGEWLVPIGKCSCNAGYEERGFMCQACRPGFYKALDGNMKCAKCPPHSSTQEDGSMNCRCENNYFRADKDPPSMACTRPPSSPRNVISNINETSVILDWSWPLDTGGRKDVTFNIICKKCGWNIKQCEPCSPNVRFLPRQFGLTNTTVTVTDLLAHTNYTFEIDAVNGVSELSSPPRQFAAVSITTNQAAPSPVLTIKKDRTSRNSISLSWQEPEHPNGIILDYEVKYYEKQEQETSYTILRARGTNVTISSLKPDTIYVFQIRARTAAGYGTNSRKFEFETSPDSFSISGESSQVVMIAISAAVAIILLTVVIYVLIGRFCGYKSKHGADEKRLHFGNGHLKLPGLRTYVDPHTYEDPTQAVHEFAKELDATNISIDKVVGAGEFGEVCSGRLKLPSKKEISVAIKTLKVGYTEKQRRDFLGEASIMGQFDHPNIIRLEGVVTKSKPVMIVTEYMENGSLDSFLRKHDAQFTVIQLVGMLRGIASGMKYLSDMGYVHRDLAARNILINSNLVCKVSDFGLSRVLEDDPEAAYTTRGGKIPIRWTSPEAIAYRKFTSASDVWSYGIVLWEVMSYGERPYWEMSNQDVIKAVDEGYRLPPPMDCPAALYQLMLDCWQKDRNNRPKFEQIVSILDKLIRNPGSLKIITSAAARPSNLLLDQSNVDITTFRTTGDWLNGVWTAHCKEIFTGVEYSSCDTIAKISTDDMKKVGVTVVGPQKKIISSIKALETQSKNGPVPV

[17] = biological target: T2, Ephrin type-A receptor 3 (Homo sapiens); details: at 1 µM
[18] = biological target: Ephrin type-A receptor 4 (Homo sapiens) (UniProt P54764); details: at 0.1 µM
Chain of Ephrin type-A receptor 4 (Homo sapiens) (P54764 whole entry): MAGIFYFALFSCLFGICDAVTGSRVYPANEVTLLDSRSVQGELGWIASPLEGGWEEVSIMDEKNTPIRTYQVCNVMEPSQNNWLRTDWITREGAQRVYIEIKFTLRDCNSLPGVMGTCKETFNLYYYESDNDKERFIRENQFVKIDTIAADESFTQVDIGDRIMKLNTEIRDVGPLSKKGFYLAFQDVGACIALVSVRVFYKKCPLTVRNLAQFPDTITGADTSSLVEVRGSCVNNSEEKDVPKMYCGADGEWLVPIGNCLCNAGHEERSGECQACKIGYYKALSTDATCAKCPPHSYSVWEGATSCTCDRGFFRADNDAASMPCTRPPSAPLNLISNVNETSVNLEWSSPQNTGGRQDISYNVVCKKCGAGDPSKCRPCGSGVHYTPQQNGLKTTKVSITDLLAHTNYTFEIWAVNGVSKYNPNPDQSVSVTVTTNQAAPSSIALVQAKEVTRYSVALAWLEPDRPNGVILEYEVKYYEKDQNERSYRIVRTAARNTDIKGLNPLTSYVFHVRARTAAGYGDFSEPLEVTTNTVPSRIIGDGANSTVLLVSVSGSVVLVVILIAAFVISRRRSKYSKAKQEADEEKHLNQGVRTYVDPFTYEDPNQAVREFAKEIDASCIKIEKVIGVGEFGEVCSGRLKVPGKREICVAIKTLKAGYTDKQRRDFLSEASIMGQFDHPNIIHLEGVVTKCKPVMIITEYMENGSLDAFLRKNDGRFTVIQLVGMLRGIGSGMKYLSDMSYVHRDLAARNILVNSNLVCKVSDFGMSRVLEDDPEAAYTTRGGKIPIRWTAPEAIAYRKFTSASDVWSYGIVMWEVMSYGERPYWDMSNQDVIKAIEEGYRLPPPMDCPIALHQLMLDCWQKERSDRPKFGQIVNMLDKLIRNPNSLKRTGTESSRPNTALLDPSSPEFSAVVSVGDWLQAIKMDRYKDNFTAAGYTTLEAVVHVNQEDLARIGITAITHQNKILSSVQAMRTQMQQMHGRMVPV

[19] = biological target: Ephrin type-A receptor 4 (Homo sapiens) (UniProt P54764); details: at 1 µM
[20] = biological target: T3, Ephrin type-B receptor 2 (Homo sapiens) (UniProt P29323); details: at 0.1 µM;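 further: reported as mean inhibition of EPHB2, from the GSK PKIS dataset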
T3 sequence (whole entry): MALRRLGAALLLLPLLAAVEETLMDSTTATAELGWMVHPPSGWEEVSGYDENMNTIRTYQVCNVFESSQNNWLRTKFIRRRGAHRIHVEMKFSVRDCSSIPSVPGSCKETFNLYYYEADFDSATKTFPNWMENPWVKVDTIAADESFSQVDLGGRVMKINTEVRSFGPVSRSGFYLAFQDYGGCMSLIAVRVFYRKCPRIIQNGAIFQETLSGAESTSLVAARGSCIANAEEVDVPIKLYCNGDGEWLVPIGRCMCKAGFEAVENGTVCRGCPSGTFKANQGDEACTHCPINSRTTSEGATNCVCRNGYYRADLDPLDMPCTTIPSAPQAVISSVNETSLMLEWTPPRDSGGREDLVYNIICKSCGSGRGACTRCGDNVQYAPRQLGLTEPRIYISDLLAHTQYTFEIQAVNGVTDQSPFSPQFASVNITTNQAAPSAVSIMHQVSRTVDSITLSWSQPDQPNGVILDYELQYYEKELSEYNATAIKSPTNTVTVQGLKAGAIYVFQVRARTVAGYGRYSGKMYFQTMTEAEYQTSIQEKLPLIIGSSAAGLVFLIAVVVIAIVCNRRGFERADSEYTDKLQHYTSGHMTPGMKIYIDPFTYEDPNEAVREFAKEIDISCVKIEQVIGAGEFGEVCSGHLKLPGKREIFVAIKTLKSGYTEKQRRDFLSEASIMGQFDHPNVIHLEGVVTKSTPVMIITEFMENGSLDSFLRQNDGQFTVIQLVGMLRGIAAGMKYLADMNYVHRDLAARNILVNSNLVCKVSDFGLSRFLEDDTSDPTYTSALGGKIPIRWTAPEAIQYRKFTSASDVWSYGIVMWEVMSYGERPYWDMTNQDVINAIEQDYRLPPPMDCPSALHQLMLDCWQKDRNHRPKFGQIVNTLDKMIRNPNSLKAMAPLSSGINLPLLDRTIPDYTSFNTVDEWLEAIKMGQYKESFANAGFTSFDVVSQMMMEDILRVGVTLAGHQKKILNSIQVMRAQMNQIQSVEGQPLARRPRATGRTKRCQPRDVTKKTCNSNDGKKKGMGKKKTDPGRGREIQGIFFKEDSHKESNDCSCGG

Chain of Tyrosine-protein kinase CSK (Homo sapiens) (P41240 2-450 limits assumed): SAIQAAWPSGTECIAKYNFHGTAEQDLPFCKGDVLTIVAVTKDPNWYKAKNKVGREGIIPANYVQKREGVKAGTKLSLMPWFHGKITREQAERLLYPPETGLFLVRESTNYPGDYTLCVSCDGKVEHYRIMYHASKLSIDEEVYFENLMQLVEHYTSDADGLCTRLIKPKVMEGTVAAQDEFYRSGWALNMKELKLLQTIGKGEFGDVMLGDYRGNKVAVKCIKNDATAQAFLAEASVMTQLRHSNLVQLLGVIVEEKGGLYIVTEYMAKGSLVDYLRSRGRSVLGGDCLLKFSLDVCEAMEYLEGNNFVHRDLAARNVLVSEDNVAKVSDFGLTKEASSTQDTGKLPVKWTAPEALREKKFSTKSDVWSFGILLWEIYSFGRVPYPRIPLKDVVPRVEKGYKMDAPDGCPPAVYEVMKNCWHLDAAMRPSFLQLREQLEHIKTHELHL

| Compound | inhibition [1] [%] | inhibition [2] [%] | inhibition [3] [%] | inhibition [4] [%] | inhibition [5] [%] | inhibition [6] [%] | inhibition [7] [%] | inhibition [8] [%] | inhibition [9] [%] | inhibition [10] [%] | inhibition [11] [%] | inhibition [12] [%] | inhibition [13] [%] | inhibition [14] [%] | inhibition [15] [%] | inhibition [16] [%] | inhibition [17] [%] | inhibition [18] [%] | inhibition [19] [%] | inhibition [20] [%] |
| --- | --- | --- | --- | --- | --- | --- | --- | --- | --- | --- | --- | --- | --- | --- | --- | --- | --- | --- | --- | --- |
| CC(=O)Nc1cccc(C#Cc2cncnc2Nc2ccc(OCc3cccc(F)c3)c(Cl)c2)n1 | 3.91 | 2.33 | 1.71 | 69.5 | 77.7 | 24.8 | 72.5 | 29.1 | 55.6 | 0.03 | 9.1 | -2.43 | 3.75 | 2.75 | 1.53 | 0.44 | 0.58 | 1.13 | 5.16 | -1.46 |
| CCc1cccc(NC(=O)Nc2ccc(Oc3ccc4nc(NC(=O)OC)[nH]c4c3)cc2)c1 | 3.75 | 78 | 80.2 | 8 | 7.33 | 2.52 | 5.42 | 0.96 | 2.05 | 1.06 | 1.6 | 3.59 | 4.31 | 49.4 | 65.7 | 13.9 | 10.1 | 52.3 | 72.3 | 44.5 |
| CN1CCC(C(=O)Nc2n[nH]c3nnc(-c4ccccc4)cc23)CC1 | 6.5 | 0.55 | 1 | 10.2 | 7.57 | 1.7 | 3.79 | 2.96 | 6.37 | 1.89 | 4.1 | -2.57 | 4.67 | 1.84 | 2.09 | 4.03 | 2.66 | 8.03 | 8.45 | 4.92 |
| CCn1c(-c2nonc2N)nc2c(C#CC(C)(C)O)nc(OC[C@@H](N)c3ccccc3)cc21 | -2.13 | 4.51 | 12.2 | 0.44 | 3.81 | -1.04 | -2.49 | -1.53 | -1.51 | -1.77 | -1.79 | -0.23 | 0.54 | -1.19 | 0.2 | -1.62 | 7.71 | -5.47 | 6.31 | 5 |
| [O-][S+]1CCN(Cc2ccc(-c3ccc4ncnc(Nc5ccc(OCc6ccccc6)c(F)c5)c4c3)o2)CC1 | -3.52 | 0.34 | 0.62 | 84.1 | 90.7 | 42.6 | 84.9 | 39.7 | 68.6 | 4.05 | 10.7 | 3.03 | 0.99 | 0.8 | -0.21 | 4.64 | 4.32 | 4.58 | -1.51 | 4.14 |
| CCCN1CCC=C(c2ccc(Nc3nc(Nc4ccccc4C(N)=O)c4cc[nH]c4n3)c(C)c2)C1 | 1.79 | 1.12 | 3.26 | 3.3 | 8.18 | 0.06 | 9.35 | 1.44 | 6.61 | 2.92 | 25.1 | 7.32 | 51.6 | 1.69 | -0.07 | 3.53 | 2.81 | 5.85 | 10.8 | 8.59 |
| COc1ccc2cc(-c3c(-c4ccncc4)nc(-c4ccc([S+](C)[O-])cc4)n3C)ccc2c1 (centres undefined) | -2.89 | 1.35 | 3.95 | 6.79 | 3.4 | 2.1 | 0.76 | 1.88 | 1.02 | -0.14 | -0.54 | 1.75 | 0.88 | 1.69 | 1.61 | 3.89 | 5.2 | -2.82 | 8.03 | 3.58 |
| N#Cc1c(NC(=O)c2cccc3ccccc23)sc2c1CCCC2 | 0.21 | 2.55 | 2.6 |  |  |  |  |  |  |  |  |  |  | -4.77 | -1.43 | 2.05 | 4.38 | 6.92 | 2.64 | 5.23 |
| Nc1ncnc2occ(-c3ccc(NC(=O)Nc4cccc(C(F)(F)F)c4)cc3)c12 | 44.4 | 64 | 79.2 | 1.36 | 7.97 | 3.92 | 6.22 | 2.76 | 3.15 | 2.8 | 4.59 | 0.78 | 5.43 | 17.2 | 85 | 18.4 | 50.6 | 46.8 | 78.3 | 74.1 |
| Cc1nn(C)c2cc(N(C)c3ccnc(Nc4cccc(S(N)(=O)=O)c4)n3)ccc12 | 22.4 | -2.88 |  | 5.33 | 13.9 | 1.02 | 16 | 2.56 | 9.38 | 1.34 | 7.49 | 1.34 | 12.7 | 1.28 | 18.6 | 6.82 | 16.5 | 12.2 | 43.7 | 7.61 |
